Drawing on PubChem BioAssay (NCI), this text covers growth for seven compounds.

The panel holds about 83,000 compounds, 20% with a hit somewhere; the sample as a whole holds those more often.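 The endpoint reported here, percent growth, reads 100 for growth as untreated, 0 for no net growth and -100 for all cells dead.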 A number with no mark means an inactive call. The source made the active and inactive calls. How the source made its calls: active means growth percent below 10; inactive means the rest.

Among the test systems are NCI-H23 lung; NCI-H226 lung; NCI-H322M lung; HOP-62 NSCLC; NCI-H460 lung; HOP-92 NSCLC; NCI-H522 lung; A549/ATCC NSCLC; 786-0 renal; COLO 205 colon; DU-145 prostate; K-562 leukemia; MALME-3M melanoma; MDA-MB-231 breast; RXF 393 renal; SF-268 CNS; SF-295 CNS; SF-539 CNS; UACC-257 melanoma; M14 melanoma.
What all share (assay): NCI-60 one-dose screen, 48 h (100 = growth as untreated, 0 = no growth, -100 = all killed)
Details in all cases: 10 µM unless noted

Consider `CC(=O)Nc1ccc(S(=O)(=O)Nc2ccc(-c3ccc4c(c3)NC(=O)/C4=C\c3ccc[nH]3)cc2)cc1`, for which the growth with NCI-H23 lung is 42.1%; in the test on NCI-H226 lung, 85%; with NCI-H322M lung, 64.8%; in the test with HOP-62 NSCLC, 87%; in the test with NCI-H460 lung it was 38.6%; in the test with HOP-92 NSCLC it was 91.5%. Further, the growth was 75.2% in the test with NCI-H522 lung; 79.6% with A549/ATCC NSCLC; 104% in the test with 786-0 renal; 96.6% with COLO 205 colon; 93.4% with DU-145 prostate; 64.8% in the test with K-562 leukemia. Moreover, the growth in the test on MALME-3M melanoma was 92.5%; with MDA-MB-231 breast, 88.7%; in the test on RXF 393 renal it was 107%; in the test with SF-268 CNS, 112%; in the test on SF-295 CNS, 94.9%; in the test on SF-539 CNS, 84%. The values for the growth with UACC-257 melanoma and in the test on M14 melanoma were 102% and 100%, respectively.
`C/C(=N\Nc1ccc(S(N)(=O)=O)cc1)c1cnn(-c2cc(=O)[nH]c3ccc(Br)cc23)c1C`: the growth in the test with NCI-H23 lung was 69.9%; in the test on NCI-H226 lung it was 62.3%; in the test on NCI-H322M lung, 77.7%; in the test on HOP-62 NSCLC, 63.4%; in the test on NCI-H460 lung it was 77.9%; in the test on HOP-92 NSCLC, -2.47% (active). The growth in the test with NCI-H522 lung was 5.07% (active); in the test with A549/ATCC NSCLC it was 100%; in the test with 786-0 renal, 85.9%; in the test with COLO 205 colon it was 85.5%; in the test with DU-145 prostate, 77.9%; in the test with K-562 leukemia it was 35%. Also, the growth in the test with MALME-3M melanoma is 21.7%; with MDA-MB-231 breast, 31.4%; in the test on RXF 393 renal it was 68.6%; with SF-268 CNS, 57.3%; with SF-295 CNS it was 91.9%; in the test on SF-539 CNS it was 41.6%. In addition, the growth with UACC-257 melanoma is 66.3%; in the test with M14 melanoma it was 73%.
Consider `COc1ccc(-c2cc(-c3cc(C(C)C)c(O)cc3C)nn2-c2ccc(S(N)(=O)=O)cc2)cc1`, for which the growth in the test on NCI-H23 lung is 41.5%; in the test on NCI-H226 lung, 78.6%; in the test on NCI-H322M lung, 72.3%; in the test on HOP-62 NSCLC it was 51.5%; in the test with NCI-H460 lung, 33.8%; with HOP-92 NSCLC, 45.4%. Also, the growth was 6.99% (active) in the test with NCI-H522 lung; 40.4% in the test on A549/ATCC NSCLC; 25.5% in the test on 786-0 renal; 122% in the test with COLO 205 colon; 16.2% with DU-145 prostate; 13.6% in the test with K-562 leukemia. In addition, the growth in the test with MALME-3M melanoma is 60.1%; with MDA-MB-231 breast it was 27.9%; with RXF 393 renal, 26.7%; with SF-268 CNS it was 47.2%; in the test on SF-295 CNS it was 19.8%; in the test with SF-539 CNS it was -28% (active). Besides, the growth is 60.5% with UACC-257 melanoma and 42.8% in the test with M14 melanoma.
As to `Nc1nc2cc(-c3ccc4ncnc(NCc5ccccc5)c4c3)ccc2o1`, the growth in the test with NCI-H23 lung was 24.4%; with NCI-H226 lung it was -45.9% (active); in the test on NCI-H322M lung it was -19.8% (active); with HOP-62 NSCLC, -46.1% (active); in the test on NCI-H460 lung, 7.02% (active); in the test with HOP-92 NSCLC, -39.5% (active). The growth with NCI-H522 lung is -12.1% (active); with A549/ATCC NSCLC it was 11.4%; in the test on 786-0 renal, 9.02% (active); in the test on COLO 205 colon, 52.9%; with DU-145 prostate it was 15.9%; in the test on K-562 leukemia, 25.9%. The growth in the test on MALME-3M melanoma was -23.8% (active); with MDA-MB-231 breast it was -48.8% (active); with RXF 393 renal, -75.6% (active); in the test with SF-268 CNS it was 25%; with SF-295 CNS, -42.3% (active); with SF-539 CNS, -86.5% (active). The growth in the test with UACC-257 melanoma is 68.4%; with M14 melanoma, 22.4%.
For `Fc1ccc(Nc2nnc(-c3c[nH]c4ccccc34)o2)cc1`, the growth in the test on NCI-H23 lung is 85.7%; in the test on NCI-H226 lung, 70.2%; with NCI-H322M lung it was 94.5%; with HOP-62 NSCLC it was 71%; in the test with NCI-H460 lung it was 91.9%; in the test on HOP-92 NSCLC, 58.2%. The growth in the test on NCI-H522 lung was 48.7%; in the test with A549/ATCC NSCLC it was 77.5%; with 786-0 renal it was 94.7%; with COLO 205 colon, 127%; in the test on DU-145 prostate it was 98%; with K-562 leukemia, 66.9%. Also, the growth was 80.8% with MALME-3M melanoma; 60.8% with MDA-MB-231 breast; 93.9% in the test with RXF 393 renal; 73.1% with SF-268 CNS; 84.1% in the test on SF-295 CNS; 71.2% in the test on SF-539 CNS. In addition, the growth is 92.7% in the test with UACC-257 melanoma and 102% with M14 melanoma.
For the compound `O=C(N/N=C/c1ccc(B(O)O)s1)c1[nH]c2ccc(Br)cc2c1-c1ccccc1`, the growth was -94.9% (active) in the test with NCI-H23 lung; -45.2% (active) in the test with NCI-H226 lung; -79.1% (active) in the test with NCI-H322M lung; -69.8% (active) in the test with HOP-62 NSCLC; -76% (active) in the test on NCI-H460 lung; -60.2% (active) in the test with HOP-92 NSCLC. Moreover, the growth with NCI-H522 lung is -83% (active); with A549/ATCC NSCLC, -62.8% (active); in the test with 786-0 renal, -66.2% (active); in the test with COLO 205 colon, -81.8% (active); with DU-145 prostate it was -56.4% (active); in the test on K-562 leukemia, 2.64% (active). Also, the growth in the test on MALME-3M melanoma was -96.2% (active); in the test with MDA-MB-231 breast, -88.1% (active); with RXF 393 renal, -94.3% (active); in the test with SF-268 CNS, -37.2% (active); with SF-295 CNS, -98.1% (active); with SF-539 CNS, -98.8% (active). Also, the results for the growth with UACC-257 melanoma and in the test on M14 melanoma were -77.4% (active) and -67.4% (active), respectively.
As for `COc1ccc(-c2nc3ccccc3n2CC(=O)N=Nc2c(O)[nH]c3ccc(OC)cc23)cc1`, the growth is 89.7% in the test with NCI-H23 lung; -18.8% (active) in the test with NCI-H226 lung; 89.4% with NCI-H322M lung; 67.4% in the test on HOP-62 NSCLC; 10.5% in the test with NCI-H460 lung; -7.89% (active) in the test on HOP-92 NSCLC. Moreover, the growth in the test with NCI-H522 lung is 47.8%; in the test on A549/ATCC NSCLC, 37%; in the test with 786-0 renal, 42.4%; in the test with COLO 205 colon, 36%; in the test with DU-145 prostate, 3.7% (active); in the test with K-562 leukemia, 32.5%. Besides, the growth in the test on MALME-3M melanoma was 30.6%; in the test on MDA-MB-231 breast, 66.5%; in the test with RXF 393 renal it was 10.6%; with SF-268 CNS, 77.5%; in the test with SF-295 CNS it was 104%; in the test with SF-539 CNS, -34.7% (active). For the same compound, the growth is 60.8% in the test on UACC-257 melanoma and 64.5% in the test with M14 melanoma.
